# Laboratory results as given in PubChem BioAssay AID1671190 (National Center for Advancing Translational Sciences (NCATS), 2021).
# About 6,100 (1.1%) of roughly 580,000 compounds were called active. Roughly 15% stayed inconclusive and do not appear here. Shown is part of a subset that was picked to be rich in actives. Entries that show only a call come without a potency. Unmarked numbers belong to inactive results. Calls follow the shape of the dose curve; as a rule, active = well fitted inhibition curve with a large enough effect; inconclusive = small, poorly fitted or top-dose-only effect, or another doubt; inactive = no such curve, though single readings can be large or run the other way.
# Target: Polyunsaturated fatty acid lipoxygenase ALOX12 (Homo sapiens) (UniProt P18054)
# Assay: Primary qHTS assay for inhibitors of human arachidonate 12S-lipoxygenase (ALOX12): Round 2
# Conditions: purified 12hLO, xylenol orange hydroperoxide absorbance; series mostly up to 108 µM
# In short: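 Purified human 12hLO at 150 nM in 25 mM Hepes, 0.01% Triton X-100, pH 7.0, preincubated 15 min at room temperature with compound. Reaction started with 40 uM arachidonic acid, 30 min at room temperature. Hydroperoxide measured by Fe-xylenol orange, 573/405 nm absorbance ratio.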
# Potency is read from the fitted curve at half-maximal effect.
# Polyunsaturated fatty acid lipoxygenase ALOX12 (Homo sapiens), sequence (P18054 whole entry, looked up): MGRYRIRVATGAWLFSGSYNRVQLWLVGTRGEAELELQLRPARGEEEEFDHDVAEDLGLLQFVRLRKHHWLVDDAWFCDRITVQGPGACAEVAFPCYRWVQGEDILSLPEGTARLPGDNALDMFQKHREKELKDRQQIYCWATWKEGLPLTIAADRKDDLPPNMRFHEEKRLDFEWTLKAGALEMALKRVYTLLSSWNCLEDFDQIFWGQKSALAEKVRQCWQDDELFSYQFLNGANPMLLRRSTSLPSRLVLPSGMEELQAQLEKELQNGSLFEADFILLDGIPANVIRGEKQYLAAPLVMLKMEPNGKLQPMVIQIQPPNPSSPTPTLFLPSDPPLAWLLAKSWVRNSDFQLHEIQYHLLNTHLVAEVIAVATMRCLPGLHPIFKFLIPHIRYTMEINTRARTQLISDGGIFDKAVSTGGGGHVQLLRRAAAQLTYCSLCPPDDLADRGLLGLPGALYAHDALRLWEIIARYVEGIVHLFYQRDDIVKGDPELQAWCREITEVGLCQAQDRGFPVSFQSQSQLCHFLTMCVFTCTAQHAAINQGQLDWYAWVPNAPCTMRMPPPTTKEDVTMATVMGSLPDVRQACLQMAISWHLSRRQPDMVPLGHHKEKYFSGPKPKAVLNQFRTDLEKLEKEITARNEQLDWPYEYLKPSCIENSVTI
Compound,Potency,"activity change, negative = inhibition"
Cc1ccc(Cn2c(N3CCC(C(N)=O)CC3)nc3c2c(=O)n(C)c(=O)n3C)cc1,inactive,
CCOc1ccc(C(C)NC(=O)Cn2c(=O)c3c(ncn3C)n(C)c2=O)cc1 (stereo unspecified),inactive,
CCOC(=O)c1cccc(NC(=O)c2cc(S(=O)(=O)N3CCCC(C)C3)cn2C)c1 (stereo unspecified),inactive,
CN(CC(=O)Nc1ccc(Cl)cc1)C(=O)c1ccc(COc2ccccc2)cc1,inactive,
CCN1CN(Cc2ccccc2)CNC1=S,inactive,
CSCCC(=O)NCc1ccccc1F,inactive,
Cc1ccc(NC(=S)NC(=O)c2ccc(-c3ccccc3)cc2)c(C)c1,17.8 µM (active),
Cc1nnc(SCc2cc(=O)[nH]c(N3CCN(Cc4ccccc4)CC3)n2)s1,inactive,
CCC1CCCCN1C(=O)Cn1cccc1-c1nc(-c2ccc(F)cc2)no1 (stereo unspecified),inactive,
O=C(OCc1cc(Cl)c2c(c1)OCCCO2)C12CC3CC(CC(Cl)(C3)C1)C2,inactive,
CO[C@@H]1COCC[C@H]1NC(=O)CCCc1nc(-c2ccccc2C)no1,inactive,
COc1c(I)cc(Br)cc1/C=C/C(=O)O,inactive,
CC1=C[C@@H](CN(C)CCc2ccccn2)[C@H](C(C)C)C[C@H]1Cc1nnc(-c2ccccc2F)o1,inactive,
O=C(CSc1nc(-c2ccc(F)cc2)cs1)NC1CCCCC1,inactive,
COC(=O)c1ccc2nc(-c3ccc(Cl)cc3)c(Cc3cccc(F)c3)n2c1,44.7 µM (active),
Cc1nn2c(c1-c1ccccc1C(C)C)N(C(=O)c1cccc(C#N)c1)CCC2,,-3.15% [at 176 µM]
O=C1c2c(nc(COc3ccccc3)n2Cc2ccccc2)NCCN1Cc1cccc(Cl)c1,inactive,
O=C(CCS(=O)(=O)c1ccc2c(c1)CCN2C(=O)C1CC1)Nc1ccc(F)c(F)c1,inactive,
COc1ccc(N2C(=O)CC(Nc3ccc(F)cc3)C2=O)c([N+](=O)[O-])c1 (stereo unspecified),inactive,
CC(=O)C1=C(C)N(Cc2ccccc2)C(=S)NC1c1cccc(Br)c1 (stereo unspecified),44.7 µM (active),
O=C(CCn1ccc(=O)[nH]c1=O)N[C@@H]1COCC[C@@H]1OCc1ccccc1,inactive,
O=C(CNc1ccccc1)NNC(=O)c1cc(-c2ccccc2)nn1-c1ccccc1,inactive,
C/C(=N\NC(=S)NCc1ccccc1)C1CCCCC1,39.8 µM (active),
O=C(NC1C2CC3CC(C2)CC1C3)c1cccc(Br)c1 (stereo unspecified),inactive,
N#CC1=C(N)Oc2[nH]c(=S)[nH]c(=O)c2C12C(=O)Nc1ccccc12 (stereo unspecified),14.1 µM (active),
COC(=O)c1ccc2c(c1)nc1n2[C@@H](CNCc2cccc(OC)n2)COC1,,-2.06% [at 176 µM]
